Assay results taken from PubChem BioAssay (EPA / NIEHS).
The source made the active and inactive calls. How the source made its calls: active means hit-call score of the fitted dose curve at least 0.9, where 1 is the maximum; inactive means score below 0.9.

Key:
[1] = ATG_E_Box_CIS: Attagene CIS-FACTORIAL HepG2 Assay for human Enhancer Box (E-box) (AID 2282936); conditions: HepG2 E-box cis-reporter transcription, actives raise or lower the signal
Outline: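 First, HepG2 cells receive multiple cis-regulated reporter constructs by transient transfection. Next, chemicals are applied for 24 h. Finally, reporter mRNA is quantified via RT-PCR and capillary electrophoresis, with DMSO as baseline.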

[2] = ATG_M_61_CIS: Attagene CIS-FACTORIAL HepG2 Assay for M61 Transcription Factor (Internal Marker) (AID 2282937); conditions: HepG2 Attagene CIS-FACTORIAL M61 internal marker reporter; actives raise or lower the signal
Outline: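 Background-control endpoint: HepG2 cells with cis-regulated reporter constructs, 24 h exposure, reporter mRNA detected via fluorescent primer extension and capillary electrophoresis; values from bidirectional fitting with DMSO baseline.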

[3] = ATG_EGR_CIS: Attagene CIS-FACTORIAL HepG2 Assay for human Early Growth Response 1 (EGR1) (AID 2282938); conditions: HepG2 Attagene CIS-FACTORIAL EGR reporter mRNA; actives raise or lower the signal
Outline: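 Endpoint derived by bidirectional fitting versus DMSO vehicle. Method: cis-promoter reporter units transfected into HepG2, 24 h dosing, RNA isolation, RT-PCR with 6-FAM primer extension and HpaI digestion, then capillary electrophoresis fluorescence detection.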

[4] = ATG_M_19_CIS: Attagene CIS-FACTORIAL HepG2 Assay for M19 Transcription Factor (Internal Marker) (AID 2282939); conditions: HepG2 Attagene CIS-FACTORIAL M19 internal marker reporter; actives raise or lower the signal
Outline: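 HepG2, MRTU transient transfection, 24 h dosing. Total RNA → RT-PCR → 6-FAM primer extension → HpaI digest → CE fluorescence. Bidirectional curve fit, DMSO negative control.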

[5] = ATG_Ets_CIS: Attagene CIS-FACTORIAL HepG2 Assay for human Erythroblast Transformation Specific (ETS) (AID 2282941); conditions: HepG2 ETS cis-reporter transcription, actives raise or lower the signal
Outline: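 Human HepG2 hepatoma cells were transiently transfected with promoter-driven reporter constructs and treated for 24 hours. Reporter transcripts were quantified by RT-PCR with fluorescent primer extension; bidirectional curve fitting used DMSO as reference.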

[6] = molecular target: Hepatocyte nuclear factor 3-beta (Homo sapiens) (UniProt Q9Y261); experiment: ATG_FoxA2_CIS: Attagene CIS-FACTORIAL HepG2 Assay for human Forkhead box A2 (FOXA2) (AID 2282942); conditions: HepG2 cis-reporter transcription factor activity, 24 h; actives raise or lower the signal
Outline: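 Measured: reporter mRNA induction or loss in HepG2 transiently carrying multiple cis-regulated reporter units, 24 h after dosing. Quantified by RT-PCR plus capillary electrophoresis, normalised to DMSO.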

[7] = ATG_FoxO_CIS: Attagene CIS-FACTORIAL HepG2 Assay for human Forkhead box O (FoxO) (AID 2282943); conditions: HepG2 Attagene cis-reporter, FoxO element, mRNA; actives raise or lower the signal
Outline: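 Transfected HepG2 reporter cells exposed to test chemical for 24 h; reporter RNA measured by reverse transcription, PCR and fluorescent capillary electrophoresis; curves fitted for increases and decreases against DMSO.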

[8] = ATG_GATA_CIS: Attagene CIS-FACTORIAL HepG2 Assay for human GATA Binding Protein (AID 2282944); conditions: HepG2 GATA cis-element reporter, Attagene multiplex mRNA; actives raise or lower the signal
Outline: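 Cells: HepG2, transiently transfected with cis-regulated reporter transcription units. Exposure: 24 h. Detection: RT-PCR plus capillary electrophoresis of FAM-labeled fragments. Analysis: bidirectional, DMSO as baseline.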

[9] = ATG_GLI_CIS: Attagene CIS-FACTORIAL HepG2 Assay for human Zinc Finger Protein GLI1 (AID 2282945); conditions: HepG2, Attagene cis-factorial reporter mRNA, GLI element; actives raise or lower the signal
Outline: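 Transiently transfected HepG2 cells report endogenous transcription factor activity via cis-element-driven reporter units. After 24 h compound exposure, reporter mRNA was measured by RT-PCR with capillary electrophoresis; bidirectional fitting against DMSO baseline.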

[10] = ATG_ISRE_CIS: Attagene CIS-FACTORIAL HepG2 Assay for human Interferon Regulatory Factor 1 (IRF1) binding to an Interferon-Stimulated Response Element (ISRE) (AID 2282948); conditions: HepG2 ISRE cis-reporter (Attagene), mRNA transcription readout; actives raise or lower the signal
Outline: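 Cell-based cis-reporter assay; HepG2; 24 h exposure; reporter mRNA by RT-PCR plus capillary electrophoresis fluorescence; activity in either direction scored relative to DMSO.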

[11] = ATG_M_32_CIS: Attagene CIS-FACTORIAL HepG2 Assay for M32 Transcription Factor (Internal Marker) (AID 2282949); conditions: HepG2 Attagene cis-factorial M32 reporter, mRNA; actives raise or lower the signal;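 further: background control marker of the multiplexed CIS panel rather than a real target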
Outline: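 Internal background marker read-out: RT-PCR/capillary electrophoresis fluorescence of reporter transcripts from transiently transfected HepG2 cells after 24 h chemical exposure. Activity fitted bidirectionally relative to DMSO negative control.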

[12] = ATG_M_06_CIS: Attagene CIS-FACTORIAL HepG2 Assay for M06 Transcription Factor (Internal Marker) (AID 2282950); conditions: HepG2 Attagene CIS-FACTORIAL M06 internal marker reporter; actives raise or lower the signal
Outline: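 Measured 24 h post-dosing in transiently transfected HepG2 cells, this internal-marker endpoint reports reporter mRNA via RT-PCR with fluorescent primer extension and capillary electrophoresis. DMSO served as negative control and baseline for bidirectional fitting.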

[13] = molecular target: Hypoxia-inducible factor 1-alpha (Homo sapiens) (UniProt Q16665); experiment: ATG_HIF1a_CIS: Attagene CIS-FACTORIAL HepG2 Assay for human Hypoxia Inducible Factor 1 (HIF1A) (AID 2282951); conditions: HepG2 Attagene cis-factorial HIF1a reporter transcription; actives raise or lower the signal
Outline: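 Dosed 24 h, transfected HepG2 cells yielded total RNA whose reporter transcripts were RT-PCR-amplified and sized by capillary electrophoresis using fluorescent labelling; DMSO defined baseline, with gain and loss of signal both fitted.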

[14] = molecular target: Hepatocyte nuclear factor 6 (Homo sapiens) (UniProt Q9UBC0); experiment: ATG_HNF6_CIS: Attagene CIS-FACTORIAL HepG2 Assay for human Hepatocyte Nuclear Factor 6 (HNF6) (AID 2282952); conditions: HepG2 Attagene cis-factorial HNF6 reporter transcription; actives raise or lower the signal
Outline: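 Reporter mRNA induction or loss in HepG2 after 24 h exposure; transient cis-MRTU transfection; fragments quantified by capillary electrophoresis; bidirectional analysis, DMSO as negative control.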

[15] = ATG_MRE_CIS: Attagene CIS-FACTORIAL HepG2 Assay for human Metal Responsive Element (MRE) (AID 2282954); conditions: HepG2 MRE cis-reporter transcription, Attagene multiplex; actives raise or lower the signal
Outline: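 Fluorescent reporter fragments separated by capillary electrophoresis give mRNA induction for the MRE unit after 24 h treatment of transfected HepG2 cells. Endogenous transcription-factor activity is read; DMSO serves as negative control and baseline.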

[16] = ATG_PBREM_CIS: Attagene CIS-FACTORIAL HepG2 Assay for human Phenobarbital-responsive Enhancer Module (PBREM) (AID 2282955); conditions: HepG2 PBREM cis-reporter, Attagene multiplexed transcription; actives raise or lower the signal
Outline: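 Transfected liver-derived HepG2 cells exposed 24 h; PBREM reporter transcript quantified via RT-PCR and capillary electrophoresis, with activity in either direction referenced to DMSO.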

[17] = molecular target: Paired box protein Pax-6 (Homo sapiens) (UniProt P26367); experiment: ATG_Pax6_CIS: Attagene CIS-FACTORIAL HepG2 Assay for human Paired Box 6 (PAX6) (AID 2282956); conditions: HepG2 CIS-FACTORIAL PAX6 reporter transcription, RNA readout; actives raise or lower the signal
Outline: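 Multiplexed cis-reporter HepG2 system; 24 h treatment; reporter mRNA read by RT-PCR/CE fluorescence; bidirectional fit vs DMSO.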

[18] = molecular target: Bile acid receptor (Homo sapiens) (UniProt Q96RI1); experiment: ATG_IR1_CIS: Attagene CIS-FACTORIAL HepG2 Assay for human Nuclear Receptor Subfamily 1 Group H Member 4 (NR1H4), IR1 submotif (AID 2282946); conditions: IR1 reporter transcription, actives raise or lower the signal
Outline: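 HepG2 cells transiently transfected with multiple cis-promoter-driven reporter units to measure endogenous transcription factor activity; 24 h exposure. Reporter mRNA read by RT-PCR, FAM labelling, HpaI digestion and capillary electrophoresis. Bidirectional fit versus DMSO.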

[19] = ATG_GRE_CIS: Attagene CIS-FACTORIAL HepG2 Assay for human Glucocorticoid Response Elements (GRE) (AID 2282947); conditions: HepG2 GRE cis-reporter, Attagene multiplex mRNA; actives raise or lower the signal
Outline: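 Endogenous transcription factor activity is read through cis-element reporter constructs transiently transfected into HepG2 cells. After 24 h treatment, labelled RT-PCR products are resolved by capillary electrophoresis; DMSO sets baseline for bidirectional curve fitting.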

[20] = molecular target: Heat shock factor protein 1 (Homo sapiens) (UniProt Q00613); experiment: ATG_HSE_CIS: Attagene CIS-FACTORIAL HepG2 Assay for human Heat Shock Transcription Factor 1 (HSE) (AID 2282953); conditions: HepG2 HSE cis-reporter, Attagene RNA transcription; actives raise or lower the signal
Outline: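 Reporter mRNA induction in HepG2 is measured 24 h after dosing, using transiently transfected multiplexed cis-regulated reporter units. Signal comes from capillary electrophoresis of labelled RT-PCR products, with DMSO as negative control.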

Sequence of Hepatocyte nuclear factor 6 (Homo sapiens) (Q9UBC0 whole entry, looked up, the tested form may be a part): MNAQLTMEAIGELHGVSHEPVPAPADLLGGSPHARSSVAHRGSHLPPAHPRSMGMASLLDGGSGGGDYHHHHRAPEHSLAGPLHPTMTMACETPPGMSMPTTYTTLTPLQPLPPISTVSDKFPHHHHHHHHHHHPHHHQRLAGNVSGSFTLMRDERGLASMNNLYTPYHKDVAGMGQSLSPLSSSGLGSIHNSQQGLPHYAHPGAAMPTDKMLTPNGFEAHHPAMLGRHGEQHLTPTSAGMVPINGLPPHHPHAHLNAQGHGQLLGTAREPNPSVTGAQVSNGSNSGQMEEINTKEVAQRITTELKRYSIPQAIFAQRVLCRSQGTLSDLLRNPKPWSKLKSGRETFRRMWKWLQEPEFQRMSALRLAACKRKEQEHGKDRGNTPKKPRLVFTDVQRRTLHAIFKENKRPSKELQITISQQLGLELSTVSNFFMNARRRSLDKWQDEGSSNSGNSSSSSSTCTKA
Sequence of Hepatocyte nuclear factor 3-beta (Homo sapiens) (Q9Y261 whole entry, looked up): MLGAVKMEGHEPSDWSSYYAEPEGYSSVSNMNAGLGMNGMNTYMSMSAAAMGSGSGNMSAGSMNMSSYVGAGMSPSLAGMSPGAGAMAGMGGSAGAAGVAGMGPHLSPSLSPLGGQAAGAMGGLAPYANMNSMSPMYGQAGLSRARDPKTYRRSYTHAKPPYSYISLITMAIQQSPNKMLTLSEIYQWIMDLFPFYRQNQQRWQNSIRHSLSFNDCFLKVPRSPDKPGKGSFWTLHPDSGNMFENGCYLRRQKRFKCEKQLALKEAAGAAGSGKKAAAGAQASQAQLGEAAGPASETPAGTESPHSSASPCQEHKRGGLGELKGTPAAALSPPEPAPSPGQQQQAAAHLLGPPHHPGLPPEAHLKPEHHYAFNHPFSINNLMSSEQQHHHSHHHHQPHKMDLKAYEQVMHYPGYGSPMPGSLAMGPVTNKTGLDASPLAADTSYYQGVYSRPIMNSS
Sequence of Bile acid receptor (Homo sapiens) (Q96RI1 whole entry, looked up): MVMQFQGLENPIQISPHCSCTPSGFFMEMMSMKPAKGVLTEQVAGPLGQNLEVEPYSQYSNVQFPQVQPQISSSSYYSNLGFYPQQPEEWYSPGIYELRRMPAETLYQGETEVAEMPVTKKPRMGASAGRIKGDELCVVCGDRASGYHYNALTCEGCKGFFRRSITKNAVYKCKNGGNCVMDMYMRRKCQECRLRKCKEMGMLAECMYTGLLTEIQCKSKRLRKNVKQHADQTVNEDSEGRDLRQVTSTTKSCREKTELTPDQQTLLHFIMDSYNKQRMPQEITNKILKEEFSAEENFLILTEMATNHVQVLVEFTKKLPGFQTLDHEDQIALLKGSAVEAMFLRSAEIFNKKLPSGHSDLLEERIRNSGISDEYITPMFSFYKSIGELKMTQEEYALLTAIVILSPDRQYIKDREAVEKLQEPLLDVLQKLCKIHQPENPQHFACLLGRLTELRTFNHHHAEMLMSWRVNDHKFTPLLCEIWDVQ
Sequence of Paired box protein Pax-6 (Homo sapiens) (P26367 whole entry, looked up): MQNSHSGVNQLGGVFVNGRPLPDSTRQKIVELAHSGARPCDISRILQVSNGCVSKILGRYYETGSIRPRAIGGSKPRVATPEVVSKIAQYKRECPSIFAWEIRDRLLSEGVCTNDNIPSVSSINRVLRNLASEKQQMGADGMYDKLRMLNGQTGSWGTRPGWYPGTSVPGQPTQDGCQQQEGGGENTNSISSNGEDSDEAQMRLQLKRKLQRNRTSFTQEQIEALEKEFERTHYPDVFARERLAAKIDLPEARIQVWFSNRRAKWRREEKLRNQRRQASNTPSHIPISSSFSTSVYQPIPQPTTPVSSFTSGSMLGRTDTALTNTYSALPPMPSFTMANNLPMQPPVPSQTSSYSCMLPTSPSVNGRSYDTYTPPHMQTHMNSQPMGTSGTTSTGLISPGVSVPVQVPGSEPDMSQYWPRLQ
Sequence of Hypoxia-inducible factor 1-alpha (Homo sapiens) (Q16665 whole entry, looked up): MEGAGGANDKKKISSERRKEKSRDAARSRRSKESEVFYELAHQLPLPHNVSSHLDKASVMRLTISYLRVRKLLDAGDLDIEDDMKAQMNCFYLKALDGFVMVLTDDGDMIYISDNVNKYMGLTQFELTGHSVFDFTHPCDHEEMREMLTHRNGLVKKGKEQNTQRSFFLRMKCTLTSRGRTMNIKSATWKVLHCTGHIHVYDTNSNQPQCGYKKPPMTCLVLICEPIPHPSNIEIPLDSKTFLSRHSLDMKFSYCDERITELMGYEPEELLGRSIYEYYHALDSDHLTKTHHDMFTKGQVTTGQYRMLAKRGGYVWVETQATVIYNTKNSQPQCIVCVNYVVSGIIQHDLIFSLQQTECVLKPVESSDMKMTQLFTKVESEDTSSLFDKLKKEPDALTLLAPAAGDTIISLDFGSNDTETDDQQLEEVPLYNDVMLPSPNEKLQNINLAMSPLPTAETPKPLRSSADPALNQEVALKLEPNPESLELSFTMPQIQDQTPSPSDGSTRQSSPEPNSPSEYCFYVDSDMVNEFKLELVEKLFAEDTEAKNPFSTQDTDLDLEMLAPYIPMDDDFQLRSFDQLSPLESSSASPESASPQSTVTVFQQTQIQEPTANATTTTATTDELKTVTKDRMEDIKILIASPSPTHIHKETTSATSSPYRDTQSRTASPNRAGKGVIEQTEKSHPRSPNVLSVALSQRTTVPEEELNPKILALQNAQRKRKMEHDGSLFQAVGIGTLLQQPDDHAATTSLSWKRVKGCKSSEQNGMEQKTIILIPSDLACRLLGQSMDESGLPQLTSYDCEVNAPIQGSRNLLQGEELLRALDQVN
Sequence of Heat shock factor protein 1 (Homo sapiens) (Q00613 whole entry, looked up): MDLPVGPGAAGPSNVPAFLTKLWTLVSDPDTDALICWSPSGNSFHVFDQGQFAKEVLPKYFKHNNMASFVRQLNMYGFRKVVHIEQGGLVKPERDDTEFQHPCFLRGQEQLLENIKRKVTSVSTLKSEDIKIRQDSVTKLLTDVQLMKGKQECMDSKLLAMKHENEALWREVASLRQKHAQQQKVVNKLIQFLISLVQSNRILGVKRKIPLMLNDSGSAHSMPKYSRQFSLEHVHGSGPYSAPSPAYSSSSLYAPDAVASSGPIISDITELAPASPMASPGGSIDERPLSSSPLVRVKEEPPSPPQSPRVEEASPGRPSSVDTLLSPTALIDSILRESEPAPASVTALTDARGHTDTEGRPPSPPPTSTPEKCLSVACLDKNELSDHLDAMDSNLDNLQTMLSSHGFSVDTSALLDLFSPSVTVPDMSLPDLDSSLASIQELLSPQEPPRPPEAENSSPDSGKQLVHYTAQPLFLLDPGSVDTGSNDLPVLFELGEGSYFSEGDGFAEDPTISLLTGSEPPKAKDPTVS

Clc1ccc(Cl)c(Cl)c1
outcome [1]: inactive | outcome [2]: inactive | outcome [3]: inactive | outcome [4]: inactive | outcome [5]: inactive | outcome [6]: inactive | outcome [7]: inactive | outcome [8]: inactive | outcome [9]: inactive | outcome [10]: inactive | outcome [11]: inactive | outcome [12]: inactive | outcome [13]: inactive | outcome [14]: inactive | outcome [15]: inactive | outcome [16]: inactive | outcome [17]: inactive

Clc1ccccc1Cl
outcome [1]: inactive | outcome [2]: inactive | outcome [3]: inactive | outcome [4]: inactive | outcome [5]: inactive | outcome [6]: inactive | outcome [7]: inactive | outcome [8]: inactive | outcome [9]: inactive | outcome [18]: inactive | outcome [19]: inactive | outcome [10]: inactive | outcome [11]: inactive | outcome [12]: inactive | outcome [13]: inactive | outcome [14]: inactive | outcome [20]: inactive | outcome [15]: inactive | outcome [16]: inactive | outcome [17]: inactive

CN(C)[C@@H]1C(=O)C(C(N)=O)=C(O)[C@@]2(O)C(=O)C3=C(O)c4c(O)cccc4[C@@](C)(O)[C@H]3C[C@@H]12
outcome [1]: inactive | outcome [2]: inactive | outcome [3]: inactive | outcome [4]: inactive | outcome [5]: inactive | outcome [6]: inactive | outcome [7]: inactive | outcome [8]: inactive | outcome [9]: inactive | outcome [18]: inactive | outcome [19]: inactive | outcome [10]: inactive | outcome [11]: inactive | outcome [12]: inactive | outcome [14]: inactive | outcome [20]: inactive | outcome [15]: inactive | outcome [16]: inactive | outcome [17]: inactive

O=C(Nc1ccccc1)c1ccccc1I
outcome [1]: inactive | outcome [2]: inactive | outcome [3]: inactive | outcome [4]: inactive | outcome [5]: inactive | outcome [6]: inactive | outcome [7]: inactive | outcome [8]: inactive | outcome [9]: inactive | outcome [19]: inactive | outcome [10]: inactive | outcome [11]: inactive | outcome [12]: inactive | outcome [13]: inactive | outcome [14]: inactive | outcome [20]: inactive | outcome [15]: inactive | outcome [16]: inactive | outcome [17]: inactive

C[N+](C)(C)CC1CO1 (stereo not given)
outcome [1]: inactive | outcome [2]: inactive | outcome [3]: inactive | outcome [4]: inactive | outcome [5]: inactive | outcome [6]: inactive | outcome [7]: inactive | outcome [8]: inactive | outcome [9]: inactive | outcome [10]: inactive | outcome [11]: inactive | outcome [12]: inactive | outcome [13]: inactive | outcome [14]: inactive | outcome [20]: inactive | outcome [15]: inactive | outcome [17]: inactive

Nc1ccc(Cl)cc1N
outcome [1]: inactive | outcome [2]: inactive | AC50 [3]: 28.2 µM (active) | outcome [4]: inactive | outcome [5]: inactive | outcome [6]: inactive | outcome [7]: inactive | outcome [8]: inactive | outcome [9]: inactive | outcome [18]: inactive | outcome [19]: inactive | outcome [10]: inactive | outcome [11]: inactive | outcome [12]: inactive | outcome [14]: inactive | outcome [20]: inactive | AC50 [15]: 22.9 µM (active) | outcome [16]: inactive | AC50 [17]: 27.4 µM (active)

CCOC(=O)[C@]1(c2ccccc2)Oc2ccccc2[C@@H]1N
outcome [1]: inactive | outcome [2]: inactive | AC50 [3]: 33 µM (active) | outcome [4]: inactive | outcome [5]: inactive | outcome [6]: inactive | outcome [8]: inactive | AC50 [9]: 59.5 µM (active) | outcome [18]: inactive | AC50 [19]: 52.6 µM (active) | AC50 [10]: 33 µM (active) | AC50 [11]: 52.7 µM (active) | outcome [12]: inactive | AC50 [13]: 1.78 µM (active) | AC50 [14]: 43.3 µM (active) | AC50 [20]: 61.8 µM (active) | AC50 [15]: 33 µM (active) | AC50 [16]: 9.64 µM (active) | AC50 [17]: 37.6 µM (active)
